Test results taken from PubChem BioAssay (Tox21).
Several values for one entry are separate records, joined by “and”; a condition that tells them apart may be missing. Identical values can stand only once. Records with an inconclusive call do not appear. Where a structure was tested more than once in an assay, its records may differ in their call. Activity calls are given as the source filed them. Calls come from the whole dose curve; as a rule, active = well fitted curve in the direction sought with a large enough effect in the repeat runs; inconclusive = weak or mixed curves; inactive = no such curve, though single readings can be large; an effect the other way counts as inactive or inconclusive.

Tests used:
[1] = A CellTox Green Cytotoxicity Assay to monitor cytotoxicity in HEK293 cells - 40 hour (AID 1224871); note: nearly all actives have a fitted effect of over 45% in size
How it was run: (§1)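 Cells (HEK293, 600/well) and dye reagent are dispensed together. After 5 h at 37 C, 23 nL compound is pinned in. Plates stay at 37 C for 40 h with fluorescence read at 0h, 8h, 16h, 24h, 32h and 40h.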

[2] = qHTS RealTime-Glo MT Cell Viability Assay in HepG2 cells - 8 hour (AID 1224873); note: nearly all actives have a fitted effect of over 55% in size
How it was run: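 Real-time viability: cells seeded at 600 per well together with NanoLuc and cell-permeant prosubstrate, compounds added after 5 h incubation. Luminescence tracked at 0, 8, 16, 24, 32 and 40 h of exposure.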

[3] = qHTS RealTime-Glo MT Cell Viability Assay in HEK293 cells - 40 hour (AID 1224874); settings: RealTime-Glo luminescence; max response: stronger effect = lower value; note: nearly all actives have a fitted effect of over 50% in size
How it was run: (§2)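 Real-time viability in HEK293: signal arises when living cells convert a prosubstrate for NanoLuc in the medium, so luminescence tracks viable cell number. Compound (23 nL, DMSO) added 5 h post-seeding; kinetic reads at 0–40 h, 37 C.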

[4] = A CellTox Green Cytotoxicity Assay to monitor cytotoxicity in HEK293 cells - 24 hour (AID 1224875); note: nearly all actives have a fitted effect of over 45% in size
How it was run: as §1

[5] = A CellTox Green Cytotoxicity Assay to monitor cytotoxicity in HepG2 cells - 16 hour (AID 1224876); note: nearly all actives have a fitted effect of over 45% in size
How it was run: (§3)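 Cells and non-lytic dye reagent are dispensed together (600 HepG2 cells/well) and incubated 5 h before DMSO compound transfer. Kinetic fluorescence is then recorded in the same wells during 40 h at 37 C.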

[6] = qHTS RealTime-Glo MT Cell Viability Assay in HepG2 cells - 32 hour (AID 1224877); note: nearly all actives have a fitted effect of over 55% in size
How it was run: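 qHTS, HepG2, 600 cells/well, RealTime-Glo (NanoLuc + prosubstrate) added with cells; 5 h preincubation; DMSO compound addition; 37 C; luminescence at 0/8/16/24/32/40 h.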

[7] = A CellTox Green Cytotoxicity Assay to monitor cytotoxicity in HepG2 cells - 24 hour (AID 1224878); note: nearly all actives have a fitted effect of over 45% in size
How it was run: as §3

[8] = A CellTox Green Cytotoxicity Assay to monitor cytotoxicity in HepG2 cells - 40 hour (AID 1224879); note: nearly all actives have a fitted effect of over 40% in size
How it was run: as §3

[9] = qHTS RealTime-Glo MT Cell Viability Assay in HEK293 cells - 0 hour (AID 1224880); note: nearly all actives have a fitted effect of over 45% in size
How it was run: as §2
% is set by controls: 0 for no effect and ±100 for the full control effect; potency is the fitted concentration of half-maximal effect.

CCCC(c1cc(C(C)(C)C)c(O)cc1C)c1cc(C(C)(C)C)c(O)cc1C
active: Potency [1] 49.6 µM | Potency [2] 39.4 µM | Potency [3] 17.6 µM | Potency [4] 55.6 µM | Potency [5] 44.2 µM | Potency [6] 35.1 µM | Potency [7] 39.4 µM | Potency [8] 31.3 µM
inactive: Potency [9]

O=c1cc(-c2ccc(O)cc2)oc2cc(O)cc(O)c12
inactive and 34.7 µM (active): Potency [7]
active: Potency [8] 38.9 µM
inactive: Potency [2] | Potency [4] | Potency [6] | Potency [9]
inactive and 43.6 µM (active): Potency [1]
inactive and 27.5 µM (active): Potency [5]

Cc1cccc(S(=O)(=O)O)c1C
inactive: Potency [1] | Potency [2] | max response [3] -3.36% | Potency [4] | Potency [6] | Potency [7] | Potency [8] | Potency [9]

O=C(NOCC1CC1)c1ccc(F)c(F)c1Nc1ccc(I)cc1Cl
active: Potency [3] 23.9 µM | Potency [7] 0.0425 µM | Potency [8] 0.107 µM | Potency [9] 16.9 µM
inactive: Potency [1] | Potency [2] | Potency [4] | Potency [5]

Clc1ccc(C(Cn2ccnc2)OCc2ccc(Sc3ccccc3)cc2)c(Cl)c1 (configuration not stated)
inactive: Potency [1] | Potency [2] | Potency [4] | Potency [5] | Potency [6] | Potency [7] | Potency [8] | Potency [9]

CC[C@H]1O[C@]2(CC[C@@H]1C)C[C@@H]1C[C@@H](C/C=C(\C)C[C@@H](C)/C=C/C=C3\CO[C@@H]4[C@H](O)C(C)=C[C@@H](C(=O)O1)[C@]34O)O2
active: Potency [1] 43.3 µM | Potency [2] 48.5 µM | Potency [3] 24.3 µM | Potency [4] 48.5 µM | Potency [5] 48.5 µM | Potency [6] 43.3 µM | Potency [8] 27.3 µM
inactive: Potency [9]

CCCCCCCCCCCCCCCS(=O)(=O)Oc1ccccc1
inactive: Potency [1] | Potency [2] | max response [3] -18% | Potency [4] | Potency [5] | Potency [6] | Potency [7] | Potency [8] | Potency [9]

COC(=O)C1=C(C)NC(C)=C(C(=O)OCC(C)C)C1c1ccccc1[N+](=O)[O-] (configuration not stated)
inactive: Potency [4] | Potency [7] | Potency [8]
49 µM (active) and inactive: Potency [1]
active: Potency [2] 43.6 µM | Potency [3] 19.5 µM and 23.9 µM | Potency [6] 49 µM | Potency [9] 21.3 µM

CC(C)C(C)(C)C(C)(C)C(C)(C)S
inactive: Potency [1] | Potency [2] | max response [3] 0.74% | Potency [4] | Potency [5] | Potency [6] | Potency [7] | Potency [8] | Potency [9]

CCCC1O[C@@H]2C[C@H]3[C@@H]4CCC5=CC(=O)C=C[C@]5(C)[C@H]4[C@@H](O)C[C@]3(C)[C@]2(C(=O)CO)O1 (some centres not stated)
inactive: Potency [1] | Potency [2] | Potency [4] | Potency [5] | Potency [6] | Potency [7]
active: Potency [3] 24.6 µM and 43.6 µM | Potency [8] 49 µM | Potency [9] 30.9 µM

O=C(O)c1ccc(Cl)c(Cl)c1
inactive: Potency [1] | Potency [2] | max response [3] 2.99% | Potency [4] | Potency [6] | Potency [7] | Potency [8] | Potency [9]

CCc1oc2ccccc2c1C(=O)c1cc(Br)c(O)c(Br)c1
inactive: Potency [1] | Potency [2] | Potency [4] | Potency [5] | Potency [6] | Potency [7] | Potency [8] | Potency [9]

CC[C@@]1(O)C(=O)OCc2c1cc1n(c2=O)Cc2c-1nc1ccccc1c2/C=N/OC(C)(C)C
inactive: Potency [1] | Potency [2] | Potency [4] | Potency [9]
active: Potency [3] 0.0239 µM | Potency [5] 3.38 µM | Potency [7] 0.848 µM | Potency [8] 1.07 µM

CCCCC(CC)COP(=O)(O)OCC(CC)CCCC (configuration not stated)
inactive: Potency [2] | Potency [5] | Potency [6] | Potency [9]
active: Potency [1] 43.6 µM | Potency [4] 43.6 µM | Potency [8] 54.9 µM
49.1 µM (active) and inactive: Potency [7]

Cc1cc2c(cc1C(F)(F)F)N(C(=O)Nc1ccc(Oc3cccnc3C)nc1)CC2
active: Potency [3] 5.58 µM
inactive: Potency [1] | Potency [2] | Potency [4] | Potency [5] | Potency [9]

[Cl][Bi]([Cl])([c]1ccccc1)([c]1ccccc1)[c]1ccccc1
active: Potency [1] 24.4 µM | Potency [2] 10.9 µM | Potency [3] 1.94 µM | Potency [4] 27.4 µM | Potency [6] 6.88 µM | Potency [7] 7.71 µM | Potency [8] 4.87 µM

C/C(=C(/OCCOc1ccc(Cl)cc1)c1ccc(Cl)cc1Cl)n1ccnc1
inactive: Potency [1] | Potency [2] | Potency [4] | Potency [5] | Potency [6] | Potency [7] | Potency [8] | Potency [9]

O=C(Nc1cccc([N+](=O)[O-])c1)c1cc2ccccc2cc1O
inactive: Potency [1] | Potency [2] | Potency [4] | Potency [5] | Potency [6] | Potency [7] | Potency [8] | Potency [9]

N=C1N=C(N)c2ccccc21
active: Potency [3] 24.5 µM | Potency [8] 43.6 µM
inactive: Potency [1] | Potency [2] | Potency [4] | Potency [5] | Potency [9]
